# Measurements published in PubChem BioAssay (EPA / NIEHS).
# Results filed as inconclusive are left out. Activity calls are given as the source filed them. Rule for the calls, unless noted: active = hit-call score of the fitted dose curve at least 0.9, where 1 is the maximum; inconclusive = response in the unintended direction; inactive = score below 0.9.
# Columns and labels:
# [1] = VALA_TUBHUV_Agonist_CellCount: Viability Assessment in the VALA Sciences human Umbilical Vein Endothelial Tubule Formation (TUBHUV) Agonism Assay (AID 2284309)
# Outline: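 HUVEC co-cultured 1:3 with HDF for 3 days in 10 ng/ml VEGF, then compounds added in VEGF medium for a further 3 days (72 h). Nuclear-stain/CD31 imaging cell count. Positive-direction fit versus 0.1% DMSO vehicle.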
# [2] = VALA_TUBIPS_Antagonist_TubuleLength: VALA Sciences human iPS-derived Endothelial Tubule Formation (TUBIPS) Antagonist Assay (AID 2284313)
# Outline: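 Cells grown 3 days with 10 ng/ml VEGF, then exposed to compounds in VEGF medium for another 3 days. After fixation, nuclear stain and CD31 immunofluorescence imaging gave mean total tubule length against 0.1% DMSO; suramin (100 uM) inhibition control.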
# [3] = VALA_TUBHUV_Antagonist_TubuleLength: VALA Sciences human Umbilical Vein Endothelial Tubule Formation (TUBHUV) Antagonism Assay (AID 2284325)
# Outline: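 HUVEC–HDF co-culture (1:3) pre-grown 3 days with 10 ng/ml VEGF, then 3 days with compound plus VEGF. Fixed, nuclear and CD31 stained; total tubule length by imaging versus 0.1% DMSO; suramin 100 uM positive control.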
# [4] = VALA_TUBIPS_Antagonist_CellCount: Viability Assessment in the VALA Sciences human iPS-derived Endothelial Tubule Formation (TUBIPS) Antagonism Assay (AID 2284335)
# [5] = CCTE_Deisenroth_DEVTOX-GLR_legacy_CellCount: (Legacy) Viability Assessment in CCTE's DevTox GLR-Endo Assay, Deisenroth Lab (AID 2284331; active = hit-call score of the fitted dose curve at least 0.9, where 1 is the maximum; inactive = score below 0.9); settings: actives raise or lower the signal
# Outline: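 RUES2-GLR human pluripotent cells were seeded 24 h, then differentiated 48 h with two compound doses at 24 h intervals (10-point, 1 nM - 200 uM). Fixed nuclei were imaged and counted; bidirectional fitting versus 0.2% DMSO.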
smiles,measurement,setting,value
Oc1ccc(C(c2ccc(O)cc2)(C(F)(F)F)C(F)(F)F)cc1,AC50,[1],65.5 µM (active)
same,outcome,[2],inactive
same,outcome,[3],inactive
same,outcome,[4],inactive
C=CC(N)=O,outcome,[5],inactive
CC1=C2C[C@H]3[C@@H](CC=C4C[C@@H](O)CC[C@@]43C)[C@@H]2CC[C@]12O[C@@H]1C[C@H](C)CN[C@H]1[C@H]2C,outcome,[5],inactive
